Compound activity from PubChem BioAssay.
Rows were chosen to be rich in hits. Some 1.8% of all compounds tested hit in one or more screens of this group.
GSIS activator: primary screen for activators of insulin secretion dependent on glucose, INS-1E cells, GLuc reporter luminescence; INS-1E GLuc reporter insulin secretion, 2-3 h; activation, % at 16.6 µM; 370,000 tested, 0.61% active;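 active = lowest replicate activation of at least 40%, so every replicate reaches that level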
RAD54 inh: inhibitors of human RAD54 branch migration; RAD54 Holliday junction branch migration, FAM/BHQ fluorescence; Q92698; inhibition, % at 10.4 µM; AID 602329; 360,000 tested, 0.14% active;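 active = mean normalized replicate activity at least 40 and at least half of replicates scoring 40 or more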;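 note: inhibitors cause a drop in the FAM fluorescence signal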
RAD52 anneal inh: RAD52 (human) annealing inhibition; 360,000 tested, 0.46% active; AID 651710; inhibition, % at 18.7 µM; recombinant RAD52 DNA annealing, FRET fluorescence;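 active = every replicate showing at least 50% inhibition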
Target sequence (P43351 whole entry, looked up): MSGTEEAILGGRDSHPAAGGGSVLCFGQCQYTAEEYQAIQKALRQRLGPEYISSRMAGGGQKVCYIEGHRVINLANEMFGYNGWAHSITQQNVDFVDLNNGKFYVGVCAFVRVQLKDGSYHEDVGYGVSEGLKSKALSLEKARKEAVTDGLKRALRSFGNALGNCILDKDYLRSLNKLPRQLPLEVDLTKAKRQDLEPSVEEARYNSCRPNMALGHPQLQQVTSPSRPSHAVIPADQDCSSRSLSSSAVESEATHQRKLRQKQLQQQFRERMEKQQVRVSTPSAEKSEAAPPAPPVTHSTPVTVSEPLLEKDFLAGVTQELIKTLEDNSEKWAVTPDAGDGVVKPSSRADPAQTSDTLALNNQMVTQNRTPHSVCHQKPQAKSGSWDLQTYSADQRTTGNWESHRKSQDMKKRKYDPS
CFTR F508del cor: correctors of CFTR F508del function in bronchial epithelial cells. CFBE cells, YFP halide quenching; stimulated with forskolin plus potentiator P3; % fluorescence drop versus neutral controls. activity (quench increase), % at 7.58 µM. 350,000 tested, 0.36% active. AID 720511;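 active = mean added fluorescence quench of at least 8% versus neutral control, with both replicates also reaching 8%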;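 note: cells transiently co-express mutant CFTR-F508del with the halide-sensitive YFP; corrector assay measuring rescue of mutant channel to the surface after 24 h compound exposure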
EWS-Fli inh: EWS/Fli transcriptional activity inhibition. A673 NR0B1-luciferase reporter, viability-normalised. inhibition, % at 12.6 µM. 350,000 tested, 0.67% active. AID 651661;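 active = mean inhibition of at least 50% after viability correction, with every replicate also passing that limit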;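 note: firefly luciferase signal divided by Alamar Blue viability fluorescence both relative to DMSO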
LGR2 inh: inhibitors of bursicon-induced Drosophila LGR2 receptor cAMP signaling; AID 720647; inhibition, % at 9.99 µM; 380,000 tested, 0.35% active; HEK293 LGR2, CRE-luciferase, bursicon-stimulated, 4 h;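 active = drop in luminescence signal, shown as inhibition above about 50% in the replicate tests, limit read from the data, passing the limit was not always enough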;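 note: agonist challenge used bursicon conditioned medium at about half maximal strength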
DNA binding: binds DNA displacing acridine orange; salmon sperm DNA acridine orange fluorescence polarization; AC35, µM (titrated, usually from 68 µM); shares compounds with EWS-Fli inh; 640 tested, 2% active;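 active = fitted curve reaches a 35% signal fall AC35 below twice the sample's top valid tested dose, actives reach about 48 µM in these data; inactive = the rest, including activity in the rising direction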;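 note: lower polarization ratio signals compound binding to DNA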
A number is an active result; - = inactive; . = not tested or not shown.

SMILES | GSIS activator | RAD54 inh | RAD52 anneal inh | CFTR F508del cor | EWS-Fli inh | LGR2 inh | DNA binding
N=c1sccn1CC(=O)Nc1cccc(S(N)(=O)=O)c1 | - | - | - | - | - | - | .
CC(=O)OCCCNc1cc(Sc2nc3ccccc3s2)c2nonc2c1[N+](=O)[O-] | . | - | . | . | . | . | .
C=CCNc1ncnc2c1cnn2-c1ccc(Cl)cc1 | . | - | - | - | - | . | .
CCOC(=O)CNc1ncnc2nc[nH]c12 | . | - | - | - | - | - | .
O=C(CN1C(=O)c2ccccc2S1(=O)=O)c1ccc(F)cc1 | - | - | - | - | 66 | 74 | -
COc1cc(NS(=O)(=O)c2ccc(NC(=O)c3ccc(F)cc3)cc2)ncn1 | - | - | - | - | - | - | .
COc1cccc(OC)c1OCCCCCCN1CCN(C)CC1 | - | - | - | - | - | - | .
Cc1ccc(OCCNC(=O)c2cccc(S(=O)(=O)NCc3ccccc3)c2)cc1 | - | - | - | 10 | 56 | - | -
O=C(NCc1ccccn1)c1ccc(CNS(=O)(=O)c2cccc(Cl)c2)cc1 | - | - | - | . | 58 | - | -
Cc1nc(N)nc(N)c1/C=C/C(C)(C)c1ccc(Cl)cc1 | - | . | - | - | 59 | - | -
NS(=O)(=O)c1ccc(Oc2ccc(S(N)(=O)=O)cc2)cc1 | - | . | - | - | - | - | .
CCCC1CCC(C(=O)n2nc(N)c3cc4ccc(OC)cc4nc32)CC1 (stereo not drawn) | - | - | - | - | - | - | .
Nc1ccc(Oc2ccccc2-c2ccccc2)cc1 | . | - | - | - | 63 | . | -
CN(C)CCNc1ccc2nnn3c4ccc(O)cc4c(=O)c1c23 | - | . | - | - | - | - | .
Oc1ccc(-c2nccc(-c3ccc(Cl)cc3)n2)cc1 | - | . | - | . | - | - | .
COc1ccc(OC)c(-c2cc(C(F)(F)F)c3c(n2)sc2c(O)cc(=O)[nH]c23)c1 | - | . | - | . | 89 | - | -
Cc1ccc(OCC(O)CN2CCN(c3ccccn3)CC2)c(C)c1 (stereo not drawn) | - | . | - | - | - | - | .
COC(=O)C1=C(C)NC(C)=C(C(=O)OC)C1c1cc2ccc(C)cc2[nH]c1=O | . | - | . | . | . | . | .
CN(Cc1cnc2nc(N)nc(N)c2n1)c1ccc(C(=O)N[C@@H](CCC(=O)O)C(=O)O)cc1 | - | - | - | - | 64 | - | -
CCN1CCN(/C=N/c2nc3c(s2)CCCC3)CC1 | - | - | - | - | 57 | 80 | -
COc1ccc(-c2cn(-c3ccc(OC)cc3)c3[n+]2-c2ccccc2CC3)cc1 | - | . | - | . | 74 | - | -
Cc1cc(C)cc(C(=O)NC(=S)Nc2ccc(Cc3ccncc3)cc2)c1 | - | - | - | . | 66 | - | -
O=C1C(=O)N(CCS(=O)(=O)c2ccccc2)c2ccc(Cl)cc21 | - | - | - | - | 57 | - | -
O=C(Nc1ccc2c(c1)Cc1ccccc1-2)c1ccccc1F | . | . | - | - | - | . | .
COC(=O)Cc1c(O)ccn(CCc2ccccc2)c1=O | - | - | - | - | - | - | .
SMILES | GSIS activator | RAD54 inh | RAD52 anneal inh | CFTR F508del cor | EWS-Fli inh | LGR2 inh | DNA binding
COc1cccc(Sc2ccccc2/C=N/NC(N)=O)c1 | - | . | - | 8.8 | 54 | - | -
CC(=O)Oc1ccc(-c2ccc(C(=O)Nc3cccc(S(=O)(=O)N4CCOCC4)c3)cc2)cc1 | - | . | - | - | 59 | - | -
O=C(Nc1ccc(F)cc1)N1CCCCN2[C@@H](CO)[C@H](c3ccc(C4=CCCCC4)cc3)[C@@H]2C1 | - | - | - | - | 52 | - | -
C[C@H](CO)N1C[C@H](C)[C@@H](CN(C)S(=O)(=O)c2ccc(Oc3ccccc3)nc2)OCc2cnnn2CCCC1=O | - | - | - | - | - | - | .
O=C(c1cccc(S(=O)(=O)NCc2ccccc2)c1)N1CCN(c2ccccc2)CC1 | . | - | - | - | 52 | - | -
CCc1nnc(NC(=O)CSc2nnc(-c3ccccc3O)n2-c2ccc(C)cc2)s1 | - | . | . | . | . | . | .
O=C(N/N=C/c1ccc([N+](=O)[O-])o1)c1ccncc1 | - | - | - | - | - | - | .
Cc1ccc(O)c(Nc2c3ccccc3nc3ccccc23)c1 | - | - | - | - | - | - | .
COc1ccc(N=C(NN)c2ccc3ccccc3n2)cc1 | . | - | - | - | 72 | . | -
COc1ccccc1Nc1cc2cc(Br)ccc2c(=O)[nH]1 | - | - | - | - | - | - | .
